EP2 antag – EP2 receptor (human) inhibition; 260,000 tested, 0.52% active; inhibition, % at 25 µM; P43116; AID 1422; C6 glioma cells expressing human EP2, cAMP TR-FRET; cells stimulated with saturating PGE2;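 active means percent inhibition above 40 after rounding to a whole number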;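 further: rat C6 glioma host cells with rolipram phosphodiesterase inhibitor present; the protocol text gives 20 µM as final concentration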
Furin inh – blocks human furin protease activity. 220,000 tested, 0.061% active. inhibition, % at 20 µM or 30 µM. AID 463115. purified furin, fluorogenic substrate cleavage. P09958; in the data active means inhibition above about 25%
p47phox inh – inhibitors of human p47phox binding | P14598 | p47phox/p22phox peptide binding, fluorescence polarization, 2 h | inhibition, % at 24.7 µM | 220,000 tested, 0.53% active | AID 1274;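 active means inhibition above about 30%, limit read from the data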
Wee1 stabilizer – blocks degradation of human Wee1 kinase. P30291. HeLa Luc-Wee1K328M stability, luciferase luminescence; 100% = proteasome inhibitor MG132 effect. reporter increase, % at 5 µM. 220,000 tested, 1.2% active. AID 1321;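 active means activation above the mean of all tested compounds plus 3 SD, set per screening run, cut at about 8.8% in these data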;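 further: cells exposed to compound for 20 h before luminescence read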
Target sequence (P30291 whole entry K328M): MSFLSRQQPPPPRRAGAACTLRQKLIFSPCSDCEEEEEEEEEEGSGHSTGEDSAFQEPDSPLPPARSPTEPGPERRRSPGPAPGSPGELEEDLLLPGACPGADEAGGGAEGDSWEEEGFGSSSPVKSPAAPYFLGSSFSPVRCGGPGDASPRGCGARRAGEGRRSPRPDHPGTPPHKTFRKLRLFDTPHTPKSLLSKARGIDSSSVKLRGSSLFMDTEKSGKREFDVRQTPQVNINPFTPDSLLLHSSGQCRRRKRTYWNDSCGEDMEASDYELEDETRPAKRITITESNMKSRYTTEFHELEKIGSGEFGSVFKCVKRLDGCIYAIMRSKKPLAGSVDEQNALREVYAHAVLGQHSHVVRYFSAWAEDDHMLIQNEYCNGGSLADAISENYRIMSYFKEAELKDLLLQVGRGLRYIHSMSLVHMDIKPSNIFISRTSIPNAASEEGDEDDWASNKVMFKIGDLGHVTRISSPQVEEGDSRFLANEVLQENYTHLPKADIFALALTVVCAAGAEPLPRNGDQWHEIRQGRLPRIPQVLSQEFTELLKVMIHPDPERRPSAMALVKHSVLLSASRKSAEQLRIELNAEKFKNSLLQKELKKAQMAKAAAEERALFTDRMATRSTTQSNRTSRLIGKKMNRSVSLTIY
EP2 modulator – EP2 receptor (human) modulation; 260,000 tested, 0.83% active; induction, % at 25 µM; EP2-expressing cells, cAMP HTRF FRET, PGE2 co-stimulation; AID 940; P43116;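 active means compounds whose cAMP rise, as percent of the full-agonist control response, exceeds 60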;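 further: rat C6 glioma line stably carrying human EP2 under a CMV promoter; the protocol text gives 20 µM as final concentration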
HSV augment – HSV replication enhancement | HSV replication augmentation in cells, fold increase | maximum fold increase | 220,000 tested, 0.005% active; in the data active means maximum fold increase above about 1.5; tested in PC3 cells
Each line names hits and unclear results; the compound was inactive in the other large screens; ! = not confirmed by another sample. Most compounds without a hit are left out; they make up all but 2.8% or so of the library.

O=C(NC1CCCCC1)N(Cc1nc2ccccc2c(=O)[nH]1)C1CCCC1	p47phox inh 31.0 (no result: EP2 antag, HSV augment)
CC(=O)CCc1oc2ccc(C)cc2c1-c1ccccc1	none
CCC(c1nnnn1CC1CCCO1)N(Cc1ccc(C)cc1)Cc1cc2cccc(C)c2[nH]c1=O (centres undefined)	none (no result: Furin inh, p47phox inh, Wee1 stabilizer, HSV augment)
Cc1ccccc1-c1nc(CS(=O)(=O)CC(=O)NCCN2CCOCC2)c(C)o1	p47phox inh 68.8
Cc1nc2c(ccc3nc(NC(=O)c4ccc5c(c4)OCCO5)sc32)s1	none
CN(C)CCNC(=O)C(c1ccccc1)c1ccccc1	none
Cc1ccc(-c2csc(N3N=C(c4ccccc4)/C(=C\c4ccc(N(C)C)cc4)C3=O)n2)cc1	p47phox inh 51.2 (no result: EP2 antag, HSV augment)
CN1CCC(=C2c3ccccc3C=Cc3ccccc32)CC1	Wee1 stabilizer 9.7
Cc1ccc2nc(-c3ccc(Br)o3)oc(=O)c2c1	none
COc1ccc(S(=O)(=O)N2CCC(C(=O)N3CCC(C(N)=O)CC3)CC2)cc1	none (no result: Furin inh, p47phox inh, Wee1 stabilizer, HSV augment)
Cc1ccc2nc(/C(C#N)=N/O)[nH]c2c1	none
O=C1CNC(=S)N1Cc1ccccc1	Wee1 stabilizer 9.5
CC(=O)Nc1cc(-c2ccccc2)nn1Cc1ccc(Cl)cc1	none
O=C(c1ccccc1)N1CCN(C2CCCCCC2)CC1	none
NCc1cc(C(=O)O)co1	none (no result: Furin inh, p47phox inh, Wee1 stabilizer, HSV augment)
Cc1sc(NC(=O)COc2ccccc2)c(C#N)c1-c1ccccc1	Wee1 stabilizer 9.6
O=C(O)CNc1ncccc1[N+](=O)[O-]	p47phox inh 50
CC(C)c1nc2ccc(NC(=O)C3CCCCC3)cc2[nH]1	none
CCCc1nnc(SCC(=O)N2CCCC2)n1CCCOC	none (no result: Furin inh, p47phox inh, Wee1 stabilizer, HSV augment)
Cc1ccccc1C1c2[nH]c3ccccc3c2CCN1CCCn1cccn1 (centres undefined)	EP2 modulator 64
Cc1cc(Cc2c(C)c(C)c(Cc3cc(C)cc(C(C)(C)C)c3O)c(C)c2C)c(O)c(C(C)(C)C)c1	EP2 antag 55 (no result: Furin inh, p47phox inh, Wee1 stabilizer, HSV augment)
COc1ccc(NC(=O)N2CCN(c3nc4ccccc4n3C)CC2)cc1	none (no result: Furin inh, p47phox inh, Wee1 stabilizer, HSV augment)
O=C(NCc1ccco1)c1cccnc1	none (no result: Furin inh, p47phox inh, Wee1 stabilizer, HSV augment)
C/C(=N\NC(=O)CSc1nc2nc(C)cc(C)n2n1)c1ccccc1	EP2 antag 128
CC(=O)N1CCC2(CC1)Nc1ccccc1-n1cccc12	none (no result: Furin inh, p47phox inh, Wee1 stabilizer, HSV augment)
COc1ccccc1-c1nc(-c2ccc(C)nc2OC)no1	none
O=C(O)CCC(=O)Nc1nc(C2CC2)cs1	none (no result: Furin inh, p47phox inh, Wee1 stabilizer, HSV augment)
CCOC(=O)c1c(NC(=O)CSc2nnc(C)c(C)n2)sc2c1CCCC2	none (no result: Furin inh, p47phox inh, Wee1 stabilizer, HSV augment)
O=C(CCSCc1ccccc1Cl)NCc1cccs1	none
CC1(C)Cc2c(c(N3CCOCC3)nc3sc4c(NCCO)ncnc4c23)CO1	none (no result: Furin inh, p47phox inh, Wee1 stabilizer, HSV augment)
Cc1ccc(-c2nc3cccnc3s2)cc1NC(=O)C1c2ccccc2Oc2ccccc21	p47phox inh 33 (no result: HSV augment)
CC1CC(C)CN(C(=O)Cn2c(SCC(=O)N3CCCC3)nc3ccccc32)C1 (centres undefined)	none (no result: Furin inh, p47phox inh, Wee1 stabilizer, HSV augment)
COc1ccc(C(=O)Nc2cc(=O)n(C)c(=O)n2C)cc1	none
CC(=O)OCCCN1C(=O)c2cccc3cc(Br)cc(c23)C1=O	none (no result: Furin inh, p47phox inh, Wee1 stabilizer, HSV augment)
Cc1cc(C)c2c(N)c(C(=O)c3ccccc3)sc2n1	Wee1 stabilizer 10.7
CCN1/C(=C/c2ccc3cc(C)ccc3[n+]2CC)Sc2ccccc21	EP2 antag 54.5 (no result: HSV augment)
Cn1c(=O)c([N+](=O)[O-])c(Cl)c2ccccc21	EP2 antag 95
COc1cc(C=O)ccc1OCCOCCOc1ccc(Cl)cc1	none
Cc1cc2c(C)nc(N/N=C/c3ccc([N+](=O)[O-])cc3)nc2o1	p47phox inh 44.1
Cc1nn2c3ccccc3nc2n(Cc2ccccc2)c1=O	Furin inh 26 (no result: EP2 antag, p47phox inh, EP2 modulator, HSV augment)
Cc1ccc2[nH]c(=O)c(C(c3nnnn3Cc3ccccc3)N3CCc4ccccc43)cc2c1 (centres undefined)	none
Cc1cn(C(=O)c2ccccc2)c(=S)n1-c1ccc(Br)cc1	EP2 modulator 64.8
Cc1cc(C)cc(-n2c(C)cc(/C=N\NC(=O)COc3cccc4cccnc34)c2C)c1	none
O=C1CC(c2ccccc2)CC(O)=C1C=Nc1ccc(Cl)cc1 (centres undefined)	none
COc1nc(C)ccc1-c1noc(-c2ccccn2)n1	Furin inh 28
COc1ccc(C(=O)Nc2cccc(-c3cc4ccccc4oc3=O)c2)cc1[N+](=O)[O-]	p47phox inh 31.7
COc1ccc(NS(=O)(=O)c2ccc(NC(=O)c3ccccc3)cc2)nn1	Wee1 stabilizer 11
CCOc1ccc2nc(COC(=O)c3ccco3)c(C(C)=O)[n+]([O-])c2c1	p47phox inh 48
NNC(=O)c1ccc(Oc2cc(Cl)cc(Cl)c2)o1	none
COc1ccc(CCNC(=O)c2ccc(-c3ccccc3Cl)o2)cc1OC	EP2 antag 62 (no result: Furin inh, p47phox inh, Wee1 stabilizer, HSV augment)
Cc1ccc2nc(-c3ccc(NC(=O)Cc4cccs4)cc3)[nH]c2c1	Wee1 stabilizer 10.2
O=C(Nc1ccc(Cl)cc1)c1cccs1	none
O=C(O)CCCCCCC1C(=O)NC(=O)N1CCC(O)C1CCCCC1 (centres undefined)	EP2 modulator 106
COC(=O)CSc1ccc(-c2nc3ccc(C)cc3[nH]2)cn1	EP2 antag 59.1
CCOC(=O)Cn1cnc2sc(C(=O)Nc3ccccc3OC)c(C)c2c1=O	none (no result: Furin inh, p47phox inh, Wee1 stabilizer, HSV augment)
CCN1/C(=C/C=C/C=C/c2sc3ccccc3[n+]2CC)Sc2ccccc21	EP2 antag 50
COc1ccccc1N(C)S(=O)(=O)c1ccc(C(=O)OCC(=O)Nc2ccccc2F)cc1	Wee1 stabilizer 10.8
CCN(CC)C1CC(=O)N(c2cccc(C)c2)C1=O (centres undefined)	Wee1 stabilizer 10.0
Cc1nc2ccc3nc(NC(=O)c4ccc5c(c4)OCCO5)sc3c2s1	EP2 antag 52
COc1ccccc1C(=O)NCC1COc2ccccc2O1 (centres undefined)	none (no result: Furin inh, p47phox inh, Wee1 stabilizer, HSV augment)
O=C(Cc1ccc([N+](=O)[O-])cc1)Nc1ccc(Cl)cc1	p47phox inh 76.9
S=c1nc(-c2cc(Cl)ccc2Cl)[nH][nH]1	EP2 antag 40.9
CC(=O)c1ccc(C(C)(C)c2ccc(C(C)=O)s2)s1	Wee1 stabilizer 9.3
CCC(c1nnnn1C(C)(C)C)N(CCc1ccccc1)Cc1cc2cccc(C)c2[nH]c1=O (centres undefined)	none (no result: Furin inh, p47phox inh, Wee1 stabilizer, HSV augment)
O=C(Nc1ccc(N2CCCCC2)cc1)c1ccc2c(c1)OCO2	none (no result: Furin inh, p47phox inh, Wee1 stabilizer, HSV augment)
O=C(O)Cc1c(O)ccc2ccccc12	none
O=C(OCc1ccccc1)C1=NNC2C(=O)N(Cc3ccccc3)C(=O)C12 (centres undefined)	none
CCOC(=O)C1=C(C)NC2=C(C(=O)CC(C)(C)C2)C1c1ccncc1 (centres undefined)	none (no result: Furin inh, p47phox inh, Wee1 stabilizer, HSV augment)
COc1ccc(C(=O)NC(=S)Nc2ccc(S(=O)(=O)Nc3cc(OC)ncn3)cc2)cc1	none (no result: Furin inh, p47phox inh, Wee1 stabilizer, HSV augment)
Cc1csc(SCC(=O)NCc2ccccc2)n1	none
